Experimental data from PubChem BioAssay (NCATS).

Target: Cytochrome P450 3A4 (Homo sapiens) (UniProt P08684)
Assay: qHTS Assay for Activators of Cytochrome P450 3A4 (AID 885); also: nearly all actives have a fitted effect of over 65% in size
Conditions: recombinant CYP3A4, Luciferin-PPXE luminescence, 60 min; series mostly up to 57.1 µM; activity change, positive = activation: at the top concentration; active = well fitted activation curve with a large enough effect; inconclusive = small, poorly fitted or top-dose-only effect; inactive = no such curve, though single readings can be large or run the other way
Summary of the method: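 Luminescent readout of luciferin formed from 25 uM Luciferin-PPXE (KM level) by 20 nM CYP3A4 in 200 mM KPO4, with 60 min NADPH-driven reaction at room temperature after 10 min compound exposure. Ketoconazole (57 uM) defined 100% inhibition.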

Cytochrome P450 3A4 (Homo sapiens), sequence (P08684 whole entry, looked up): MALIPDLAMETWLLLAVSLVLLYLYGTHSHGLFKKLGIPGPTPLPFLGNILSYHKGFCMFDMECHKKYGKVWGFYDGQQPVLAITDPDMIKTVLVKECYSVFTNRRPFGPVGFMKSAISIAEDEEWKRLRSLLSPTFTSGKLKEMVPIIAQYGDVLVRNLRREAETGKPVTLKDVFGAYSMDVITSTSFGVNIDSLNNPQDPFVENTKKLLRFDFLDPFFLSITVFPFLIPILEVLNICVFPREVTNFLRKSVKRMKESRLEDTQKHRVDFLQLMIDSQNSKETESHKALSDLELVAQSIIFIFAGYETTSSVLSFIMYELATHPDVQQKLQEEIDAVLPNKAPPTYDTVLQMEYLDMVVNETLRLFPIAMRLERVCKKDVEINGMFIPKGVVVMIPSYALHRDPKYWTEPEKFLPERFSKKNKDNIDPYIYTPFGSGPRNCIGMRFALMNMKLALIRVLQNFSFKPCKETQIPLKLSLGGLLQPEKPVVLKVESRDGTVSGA

Activity change, positive = activation, inactive:
COc1ccc(O[C@H]2C=C[C@@H](c3ccccc3)O[C@@H]2CON=C(C)C)cc1 -40.2% [at 11.4 µM]
COC(=O)CNC(=O)C1(C)C=CC2(CCCCC2)N1C(C)=O (stereo not given) -35.3%
COC(=O)C/C=C\[C@@H](C)[C@@H](CO)NS(=O)(=O)c1ccc(C)cc1 -37.6% [at 11.4 µM]
CCc1cc2c(nc1CC)CCN(CC/C(C)=N/OC[C@@H](C)[C@H](OCc1ccccc1)C(C)C)C2 -34.8% [at 11.4 µM]
CCN1C(=O)[C@H]2[C@H]3[C@H](O)[C@H](O)C/C(=N/OC[C@@H](C)[C@H](OCc4ccccc4)C(C)C)[C@@H]3CC[C@@H]2C1=O -44.7% [at 11.4 µM]
COC(=O)[C@@H]1CC[C@H](C)[C@@H](c2ccc(C)cc2)N1C(=O)c1ccc(/C=N\O[C@@H](C)c2cn([C@H]3COC[C@H]3O)nn2)cc1 -43.4% [at 11.4 µM]
Cn1c(N)c(C(=O)COC(=O)c2cc(-c3ccccc3)nc3ccccc23)c(=O)n(Cc2ccccc2)c1=O -47.3%
O=C1[C@H]2[C@H]3[C@H](O)[C@H](O)C/C(=N/OC[C@@H](O)COCc4ccco4)[C@H]3CC[C@@H]2C(=O)N1Cc1ccccc1 -57.9% [at 11.4 µM]
CC(=O)OC[C@H]1O[C@@H](O/N=C(\C)CCN2CCc3nc(-c4ccccc4)c(-c4ccccc4)cc3C2)[C@H](OC(C)=O)[C@@H](OC(C)=O)[C@H]1OC(C)=O -41.6% [at 11.4 µM]
CC(=O)OC[C@@H]1O[C@H](C/C=N\O[C@@H](C)CN2CCCc3nc(C)c(C)cc32)C=C[C@@H]1OC(C)=O -35.5% [at 11.4 µM]
CCCCNC(=O)C(c1ccc(OCC(=O)OC)c(C(=O)OC)c1)N(CCC1=CCCCC1)C(=O)CCCCCN1C(=O)NC(c2ccc(-c3ccccc3)cc2)C(C(=O)OCc2ccccc2)=C1C (stereo not given) -52%
COC(=O)c1cccc(C23CC4(C2)[C@H](CN(Cc2ccc(C(F)(F)F)cc2)[C@@H]4c2ccccc2)C3c2ccc(C(F)(F)F)cc2)c1 (stereo not given in full) -34.6%
CC(C)CO/N=C1/C[C@@H](O)[C@@H](O)[C@@H]2[C@@H]3C(=O)N([C@@H](C)c4ccccc4)C(=O)[C@H]3CC[C@H]12 -46.1% [at 11.4 µM]
CC(C)=NO[C@@H](C)CN1CCCCc2nc(C)c(C)cc21 -46.4% [at 11.4 µM]
CO/N=C(\C)CCN1CCCCc2nc(C)c(C)cc21 -38.2% [at 11.4 µM]
CC(=O)OC[C@H]1O[C@@H](O/N=C(\C)CCN2CCCc3nc(C)c(C)cc32)[C@H](OC(C)=O)[C@@H](OC(C)=O)[C@H]1OC(C)=O -36.5% [at 11.4 µM]
CC(=O)OC[C@H]1O[C@@H](O/N=C(\C)CCN2CCCCc3nc(C)c(C)cc32)[C@H](OC(C)=O)[C@@H](OC(C)=O)[C@H]1OC(C)=O -53.9% [at 11.4 µM]
COC(=O)c1ccc(CN2[C@H](C(=O)OC)C[C@@]3(O)[C@H](O)[C@H](O)[C@H](O)C[C@@H]23)cc1 -38.6%
CO[C@@H]1COC(=O)C/C=C\[C@@H](C)COC(=O)[C@H](Cc2ccccc2)NC(=O)C/C=C\[C@H]1C -39.1% [at 11.4 µM]
C[C@@H](c1ccccc1)N1C(=O)[C@H]2[C@H]3[C@H](O)[C@H](O)C/C(=N/OCc4ccccc4)[C@@H]3CC[C@@H]2C1=O -50% [at 11.4 µM]
COC(=O)[C@@H]1C[C@@]2(O)[C@@H](O)[C@@H](O)[C@@H](O)C[C@H]2N1CC1CCCCC1 -36.1%
COc1ccc(COC(=O)N/N=C2/C[C@@H](O)[C@@H](O)[C@@H]3[C@@H]4C(=O)N([C@@H](C)c5ccccc5)C(=O)[C@H]4CC[C@@H]23)cc1 -39.8% [at 11.4 µM]
O=C(NCCC[N+]1=CC=N[C@H]1c1ccccc1)N1CCCc2nc(-c3ccc(Br)cc3)ccc21 -35.8% [at 11.4 µM]
COc1ccc(OC2C=CC(C#Cc3ccc(C(C)(C)C)cc3)OC2CO)cc1 (stereo not given) -56.3% [at 11.4 µM]
COC(=O)[C@@H]1C[C@@]2(O)[C@H](O)[C@H](O)[C@H](O)C[C@H]2N1CC(c1ccccc1)c1ccccc1 -52.9%
CC(C)=CCC/C(C)=C/CO/N=C1/C[C@@H](O)[C@@H](O)[C@@H]2[C@@H]3C(=O)N(C[C@@H]4CCCO4)C(=O)[C@H]3CC[C@H]12 -35.7% [at 11.4 µM]
Cn1c(N)c(C(=O)COC(=O)c2ccnc3ccccc23)c(=O)n(C)c1=O -56.8%
CC(=O)OC[C@@H]1O[C@H](C/C=N\O[C@@H](C)CN2CCCCc3nc(C)c(C)cc32)C=C[C@@H]1OC(C)=O -57.2% [at 11.4 µM]
CO[C@@H]1COC(=O)[C@H]2CCCN2C(=O)[C@@H](C)COC(=O)[C@H](COCc2ccccc2)NC(=O)C/C=C\[C@H]1C -38.2% [at 11.4 µM]
COC(=O)[C@@H]1C[C@@]2(O)[C@H](O)[C@H](O)[C@H](O)C[C@H]2N1Cc1ccc(C(F)(F)F)cc1 -51.1%
COC(=O)[C@@H]1CC[C@H](C)[C@@H](c2ccc(C)cc2)N1C(=O)c1ccc(/C=N\O[C@@H](C)CN2CCCc3nc(C)c(C)cc32)cc1 -48.9% [at 11.4 µM]
O=C1[C@H]2[C@H]3[C@H](O)[C@H](O)C/C(=N/OC[C@@H](O)COCc4ccco4)[C@@H]3CC[C@@H]2C(=O)N1c1cccc(Oc2ccccc2)c1 -40.2% [at 11.4 µM]
CCc1cc2c(nc1CC)CCN(CC/C(C)=N/O[C@@H](C)CN1CCCc3nc(C)c(C)cc31)C2 -50.2% [at 11.4 µM]
COC(=O)c1cccc(C23CC4(C2)[C@H](CN(Cc2ccc(C(F)(F)F)cc2)[C@@H]4c2ccccc2)C3c2ccc(Cl)nc2)c1 (stereo not given in full) -32.7%
CCOC(=O)N/N=C1/C[C@@H](O)[C@@H](O)[C@@H]2[C@@H]3C(=O)N(Cc4ccc5c(c4)OCO5)C(=O)[C@H]3CC[C@H]12 -58.6% [at 11.4 µM]
CO[C@@H]1COC(=O)[C@@H](C)NC(=O)C/C=C\[C@@H](C)[C@H](NS(=O)(=O)c2ccc(C)cc2)COC(=O)[C@H](C)NC(=O)C/C=C\[C@H]1C -53.2% [at 11.4 µM]
COC(=O)[C@@H]1C[C@@]2(O)[C@H](O)[C@H](O)[C@H](O)C[C@H]2N1Cc1c(F)cccc1Cl -36.9%
N#Cc1ccc(C23CC4(C2)[C@H](CN(Cc2ccc(C(F)(F)F)cc2)[C@@H]4c2ccccc2)C3c2ccccc2)cc1 (stereo not given in full) -57.8%
CC1(C)CC(=O)c2c(oc3cc(O)c(O)cc23)C1 -39.3%
COC(=O)[C@@H]1C[C@@H]2CC[C@@H](O)C[C@@H]2N1Cc1ccc(N2CCOCC2)cc1 -34.3%
